SKKanGAS inh: blocks kanamycin growth of S. pyogenes SKKanGAS strain; AID 1662; inhibition, % at 7.5 µM; BacTiter-Glo, 6 h; hit rate 1.3% among 300,000;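 active = mean replicate score, as percent of positive control median, at least 50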;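 note: strain carries kanamycin resistance gene driven by streptokinase promoter and grows in 40 µg/ml kanamycin; loss of luminescence reflects streptokinase promoter inhibition or plain growth inhibition; 0% = median of DMSO wells and 100% = positive control at its reference dose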
NLRP3 yeast inh: inhibitors of NALP3 inflammasome in yeast; inhibition, % at 10 µM; hit rate 0.39% among 330,000; AID 2825; Yeast reconstituted NLRP3/ASC/caspase-1, beta-gal luminescence, 24 h;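 active = inhibition of 50% or more; inactive = inhibition below 50%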;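 note: plate controls were induced DMSO wells for no effect and uninduced yeast grown without galactose for full effect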
NALP1 inh: NALP1 inhibition; S. cerevisiae NALP1/ASC/caspase-1 growth, X-gal OD620, 72 h; inhibition, % at 10 µM; hit rate 0.61% among 280,000; in the data active = inhibition mostly above about 24%, no sharp cut-off; inactive = mostly below about 32%
tim23-1 inh: inhibits growth of tim23-1 mutant yeast; S. cerevisiae tim23-1 growth, BacTiter-Glo luminescence, 24 h; inhibition, % at 20 µM; hit rate 1.3% among 330,000;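 active = growth inhibition of the mutant yeast at or above 50%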;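 note: temperature-sensitive mutant grown at 25 °C; plate controls were DMSO-treated mutant yeast for no effect and medium wells lacking yeast for full effect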
TIM10 inh: TIM10 yeast growth inhibition | S. cerevisiae TIM10 strain growth, BacTiter-Glo luminescence, 24 h | inhibition, % at 10 µM | hit rate 1.4% among 330,000;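 active = inhibition of 40% or more at the single tested concentration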;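 note: wild-type TIM10 isogenic control strain grown at permissive 25 °C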
tim10-1 inh: tim10-1 yeast growth inhibition | hit rate 2.2% among 330,000 | S. cerevisiae tim10-1 ts strain growth, BacTiter-Glo, 24 h | inhibition, % at 20 µM;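 active = inhibition of at least 40%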;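 note: mutant grown at 25 °C; 0% = DMSO wells with yeast and 100% = wells holding no yeast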
tim10-1 conf: tim10-1 yeast growth inhibition, confirmed; hit rate 56% among 7,400; inhibition, % at 20 µM; S. cerevisiae tim10-1 ts strain growth, BacTiter-Glo, 24 h; shares compounds with tim10-1 inh;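 active = inhibition of yeast growth at or above a set limit in either of two repeat tests at 20 µM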;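 note: tim10-1 mutant grown at permissive 25 °C to find synthetic lethal compounds; 0% = DMSO yeast wells and 100% = medium wells without yeast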
Starred values were filed as active, the others as inactive; . = no result shown. Shown are actives, neighbours in structure and some others; about 4.9% of the full set was active somewhere.

SMILES	SKKanGAS inh	NLRP3 yeast inh	NALP1 inh	tim23-1 inh	TIM10 inh	tim10-1 inh	tim10-1 conf
N/C(Cc1cccc2ccccc12)=N\OC(=O)COc1ccccc1	-3	25	26	41	33	38	.
O=C(/C=C\c1ccc(-c2ccccc2)o1)c1ccccc1	-23	13	41	45	31	48*	48*
O=C(CC1C[C@H](C(=O)N2CCOCC2)[C@@]2(CCC3CCCC3)c3[nH]c4ccccc4c3CCN2C1=O)NCCc1ccccn1 (stereo not given in full)	.	13	.	2	0	2	.
O=C(NC1CCCN(CCc2ccccc2)C1)c1c(F)cccc1F (stereo not given)	-1	24	-20	6	-7	-2	.
Nc1ccc(C(=O)N/N=C/c2c[nH]c3ccccc23)cc1	-3	2	-2	-1	-3	1	.
CN(C(=O)c1ccc(NC(=O)Cc2cccc(NC(=O)C3CCN(C(=O)CCc4ccccc4)CC3)c2)cc1)C1CCCC1	.	1	.	17	2	12	.
Cc1ccc2c(Cl)c(C(=O)NC3CC3)sc2c1	.	24	7	1	2	-2	.
O=P(OC1CCCCC1)(OC1CCCCC1)C(O)c1c(Cl)cccc1Cl (stereo not given)	8	-23	2	43	34	43*	23
CCN(Cc1ccccc1)S(=O)(=O)c1ccc(C(=O)N(CCCN(C)C)c2nc3cc(C)cc(C)c3s2)cc1	34	23	.	25	-1	52*	-5
CCN1C[C@@H]2[C@@H]3C(=O)N(Cc4ccccc4)C(=O)[C@@H]3[C@](C)(C(=O)OC)N2C1=NC	.	.	.	31	12	15	.
O=C(NCc1ccco1)c1ccc([N+](=O)[O-])o1	22	12	14	29	-7	42*	28
COc1ccc(CNC(=O)CSCc2cnn(-c3ccccc3)c2-n2cccc2)cc1	3	-8	10	14	-3	44*	16
O=S(=O)(/N=C(/Sc1ccccc1)c1ccccc1)c1ccccc1	1	12	8	31	39	52*	43*
O=C(CNc1ccc(C(F)(F)F)cc1[N+](=O)[O-])OCC(=O)c1ccccc1	-2	18	4	29	15	23	.
COC(=O)c1cccc2c1-c1ccccc1/C2=N\NC(N)=O	-8	13	22	12	23	40*	12
CC(C)c1ccc(N(C(=O)c2snc(C(N)=O)c2N)C(C(=O)NC2CCCC2)c2ccncc2)cc1 (stereo not given)	7	20	1	-4	-1	-4	.
Cc1ccc(C)c2c1[nH]c1ccccc12	5	29	8	25	31	41*	38*
Cc1ccc(S(=O)(=O)N[C@@H](CC(C)C)C(=O)N2CCC(C(=O)N[C@H](C(=O)O)C(C)C)CC2)cc1	6	2	11	-1	8	-1	.
O=C(c1ccc(Cl)c(S(=O)(=O)N2CCCC2)c1)N1CCN(c2ncccn2)CC1	-6	2	5	3	15	19	.
COc1cc(/C=C2\N=C(C)OC2=O)cc(OC)c1OC	-2	14	4	22	4	10	.
CC(=O)N1N=C(c2cccc([N+](=O)[O-])c2)OC1c1ccc(Cl)cc1Cl (stereo not given)	9	30	6	35	23	40*	14
CCc1ccc2[nH]c(C(=O)N(C)c3ccc(F)cc3F)cc2c1	3	4	3	19	7	20	.
Cc1cc(N=Nc2ccc(Cl)cc2)cc(CN2CCCC2)c1O	-1	11	-10	25	25	44*	27
S=C(NCCc1ccccn1)Nc1ccc(Cl)cc1Cl	-6	21	-12	22	18	15	.
COc1ccc(N2CCN(C(=O)c3ccccc3Br)CC2)c([N+](=O)[O-])c1	5	39	6	30	-4	10	.
Cc1c(C)n(Cc2ccccc2)c2ccc(C(=O)OCCN(C)C)cc12	-2	30	15	26	36	41*	43*
COC(=O)c1c(NC(=O)c2nn(C)cc2Cl)sc2c1CCCC2	38	14	-10	44	32	50*	14
CC1Oc2ccccc2N(CC(=O)Nc2ccc(F)cc2)C1=O (stereo not given)	8	12	11	17	2	11	.
CCCn1nc([N+](=O)[O-])c(C(C#N)c2nc3ccccc3o2)c(Cl)c1=O (stereo not given)	10	28	-8	42	30	48*	36*
